Out of some 400,000 compounds screened, about 2,100 (0.53%) were called active. Roughly 14% stayed inconclusive and do not appear here. How the calls were made is not given here. Many of the other results were omitted from the sample, so actives are more common in it than they were.

Ataxin-2 (Homo sapiens), sequence (Q99700 whole entry): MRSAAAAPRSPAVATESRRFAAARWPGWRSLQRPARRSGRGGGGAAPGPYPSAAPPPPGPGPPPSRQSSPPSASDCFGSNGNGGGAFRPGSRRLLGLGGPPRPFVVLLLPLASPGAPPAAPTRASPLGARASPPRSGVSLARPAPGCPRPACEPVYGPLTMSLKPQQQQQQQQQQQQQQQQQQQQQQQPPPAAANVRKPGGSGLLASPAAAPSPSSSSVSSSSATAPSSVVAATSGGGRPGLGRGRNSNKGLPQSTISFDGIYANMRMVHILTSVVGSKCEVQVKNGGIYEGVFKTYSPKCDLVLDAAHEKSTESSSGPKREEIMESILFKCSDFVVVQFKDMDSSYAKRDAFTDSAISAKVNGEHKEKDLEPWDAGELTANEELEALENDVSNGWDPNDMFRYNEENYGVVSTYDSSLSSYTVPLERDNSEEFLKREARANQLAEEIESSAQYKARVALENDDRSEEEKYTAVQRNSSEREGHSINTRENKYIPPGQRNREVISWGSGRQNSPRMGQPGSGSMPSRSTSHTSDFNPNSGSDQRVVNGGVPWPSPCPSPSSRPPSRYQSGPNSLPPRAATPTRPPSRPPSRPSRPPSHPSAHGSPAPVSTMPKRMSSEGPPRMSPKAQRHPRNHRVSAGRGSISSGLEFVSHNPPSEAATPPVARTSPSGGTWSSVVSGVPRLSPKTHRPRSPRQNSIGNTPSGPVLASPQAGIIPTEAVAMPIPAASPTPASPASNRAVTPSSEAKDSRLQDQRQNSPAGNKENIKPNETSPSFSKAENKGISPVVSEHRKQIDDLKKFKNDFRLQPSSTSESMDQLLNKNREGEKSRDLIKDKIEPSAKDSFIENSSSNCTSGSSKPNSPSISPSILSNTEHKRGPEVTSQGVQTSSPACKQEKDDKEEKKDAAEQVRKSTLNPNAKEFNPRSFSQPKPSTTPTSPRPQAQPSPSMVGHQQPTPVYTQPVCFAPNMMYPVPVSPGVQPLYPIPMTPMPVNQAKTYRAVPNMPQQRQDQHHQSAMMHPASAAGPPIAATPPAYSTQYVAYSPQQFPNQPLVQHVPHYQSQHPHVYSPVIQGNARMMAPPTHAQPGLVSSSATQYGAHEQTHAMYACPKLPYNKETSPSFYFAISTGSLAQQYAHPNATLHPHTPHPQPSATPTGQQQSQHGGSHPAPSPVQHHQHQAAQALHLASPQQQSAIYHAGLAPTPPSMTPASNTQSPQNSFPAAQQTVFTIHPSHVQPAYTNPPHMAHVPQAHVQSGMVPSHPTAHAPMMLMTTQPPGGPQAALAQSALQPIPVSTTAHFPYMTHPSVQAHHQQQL

The experiment has as its target Ataxin-2 (Homo sapiens) (UniProt Q99700). The experiment can be described thus: qHTS for Inhibitors of ATXN expression. It is filed as functional. A general note: Quantitative high-throughput screening tests each substance at several concentrations.
With `COCCCn1c(=N)c(C(=O)NC2CCCC2)cc2c(=O)n3cc(C)ccc3nc21`, the Potency result was “inactive”.

For `CN(C(=O)/C=C/c1ccc([N+](=O)[O-])s1)c1ccccc1`, the Potency is 33.6 µM (active). Under `O=C(CCS(=O)(=O)c1ccccc1)N(CCCN1CCOCC1)c1nc2ccc(F)cc2s1` stands 25.1 µM (active).

In the case of `N#Cc1sc2nc(-c3cccs3)cc(-c3ccc(Cl)cc3)c2c1N`, the Potency entry is “inactive”. The same measure for `COc1ccc(NC(=O)CN2CCN(CC(=O)Nc3ccc(OC)cc3)CC2)cc1`: “inactive”; for `O=C(Nc1nccs1)c1ccc(-c2ccc([N+](=O)[O-])cc2)o1`: “inactive”; for `Cc1cccc(C)c1OCC(O)CNC(C)c1ccccc1` (stereo not drawn): “inactive”. The same measure for `CC1=C(C(=O)N(C(C)C)C(C)C)CC(CC(=O)NCCCCc2ccccc2)C(=O)N1CCC1=CCCCC1` (stereo not drawn): 39.8 µM (active).

Turning to `Cc1ccc(C(C)(C)C)cc1S(=O)(=O)N1CC(=O)Nc2ccccc21`, the Potency result is “inactive”. Under `S=C(Nc1ccccc1Cl)N1CCCC(c2ccccc2)=N1` stands “inactive”; under `CC(=O)c1c(C)[nH]c(C(=O)OCC(=O)c2ccc3c(c2)NC(=O)CO3)c1C`, “inactive”. Turning to `COc1ccc(C2CC(c3ccc4ccccc4c3)=NN2C(=O)CNC2CCCCC2)cc1` (stereo not drawn), the Potency was 39.8 µM (active).

Regarding `N#Cc1cc2c(=O)n3ccccc3nc2n(-c2ccc(Cl)cc2)c1=O`, the Potency entry was “inactive”.

In the case of `CC(=O)Nc1ccc(S(=O)(=O)N2CCN(C(=O)C3COc4ccccc4O3)CC2)cc1` (stereo not drawn), the Potency entry is “inactive”. Under `COCCNC(=O)c1c(N)n(/N=C/c2cccs2)c2nc3ccccc3nc12` stands “inactive”. In the case of `CCOc1cc(CNCCc2ccc(S(N)(=O)=O)cc2)ccc1OCC(=O)NC(C)(C)C`, the Potency was 39.8 µM (active). Consider `Cc1ccc(C)c(N(C(=O)c2snc(C(N)=O)c2N)C(C(=O)NCC2CCCO2)c2ccc(C)o2)c1` (stereo not drawn), for which the Potency result is “inactive”. For the compound `c1ccc(CNc2nc(NCCOc3ccccc3)c3sccc3n2)cc1`, the Potency was 22.4 µM (active). On to `CCCS(=O)(=O)c1c(S(=O)(=O)CCC)c2cc(-c3ccncc3)ccn2c1C(=O)OC`, for which the Potency result is “inactive”. Take `CCn1c2ccccc2c(=O)c2ccccc21`: the Potency result was “inactive”. For the compound `COc1cc(/C=C/c2nc(O)c3ccccc3n2)cc(Cl)c1O`, the Potency result was “inactive”. Under `Cn1cnc([N+](=O)[O-])c1S(=O)(=O)Oc1ccc(Cl)cc1` stands 31.6 µM (active); under `COc1cc(NC(=O)c2sc3ncn(CC(=O)N4CCC(C)CC4)c(=O)c3c2C)cc(OC)c1OC`, “inactive”; under `O=C(O)C(=O)/C(=C\c1ccc(Cl)cc1)c1ccc2ccccc2n1`, “inactive”. On to `CCCn1c(N)c(C(=O)CSc2nc3ccccc3s2)c(=O)[nH]c1=O`, for which the Potency entry is “inactive”. Under `C[C@H]1CCCCO[C@@H](CN(C)S(=O)(=O)c2ccc(Cl)cc2)[C@@H](C)CN([C@@H](C)CO)C(=O)c2cc(NS(=O)(=O)c3ccccc3)ccc2O1` stands 31.6 µM (active); under `CN1CCN(C(=O)CN(C2CCCCC2)S(=O)(=O)c2ccccc2)CC1`, “inactive”; under `CCCCNC(=O)c1ccc(/C=C2\Oc3ccccc3N(C)C2=O)cc1`, “inactive”. Under `Fc1ccc(N2CCN(C(S)=NCc3ccco3)CC2)cc1` stands “inactive”; under `CCCc1cc(NCCCN(C)C)n2c(nc3ccccc32)c1C#N`, “inactive”. As for `CCOC(=O)c1cnc2ccc(C)cc2c1N(C)Cc1ccccc1`, the Potency entry is “inactive”. For the compound `CC/N=c1\scc(-c2ccc(F)cc2)n1/N=C/c1ccccn1`, the Potency entry was “inactive”. Under `Nc1nnc(SCC(=O)NNC(=O)c2ccc([N+](=O)[O-])cc2)s1` stands “inactive”. For the compound `c1ccc(C2=NN(c3ccccc3)C(c3ccco3)C2)cc1` (stereo not drawn), the Potency entry is “inactive”.

Consider `O=C1c2ccccc2S(=O)(=O)c2cc(N3CCC(C(=O)N4CCCCC4)CC3)ccc21`, for which the Potency result was “inactive”.

Regarding `O=C(Cc1cc(O)nc(O)n1)NCCN1CCOCC1`, the Potency entry is “inactive”. The same measure for `Cc1ccc2sc(N(CCCN(C)C)C(=O)c3ccc(Br)s3)nc2c1C`: 35.5 µM (active). On to `COc1ccc(-n2nc(C#N)c(Cl)cc2=O)cc1`, for which the Potency is 39.8 µM (active). The same measure for `COc1ccc(OCC(=O)OCC(=O)NC2CCCCC2C)cc1` (stereo not drawn): “inactive”.

Consider `Cc1c(O)ccc2c(CN3CCOCC3)cc(=O)oc12`, for which the Potency result is “inactive”.

As for `Cc1ccc(C(=O)COC(=O)CCC(=O)NC2CCCCC2)cc1[N+](=O)[O-]`, the Potency result was “inactive”.

Turning to `COc1ccc(-c2c(C#N)c(N)nc3sc(C(=O)c4ccccc4)c(N)c23)cc1`, the Potency entry is “inactive”. Under `C=CC[C@@H](CC(=O)N(CCO)Cc1ccccc1)C(=O)N[C@@H](COC(=O)[C@H](CC=C)CC(=O)OC(C)(C)C)Cc1c[nH]c2ccccc12` stands 22.4 µM (active).

On to `CCOC(=O)C1CCN(S(=O)(=O)c2ccc3c4c(cccc24)C(=O)N3)CC1`, for which the Potency result is “inactive”. Under `O=C1OCCN1C(=O)[C@H]1[C@H](c2ccc(F)cc2)C(c2ccc(F)cc2)=NN1c1ccccc1` stands “inactive”; under `Fc1ccc(NC(S)=Nc2nccs2)cc1`, “inactive”.

As for `COc1cccc(/C=C/c2nc(C#N)c(N(C)Cc3ccccc3)o2)c1`, the Potency entry is “inactive”. Under `O=S(=O)(Nc1cccc(Cl)c1)c1ccc2[nH]c3c(c2c1)CCCCCC3` stands 31.6 µM (active); under `COc1cccc(-c2nnc(NC(=O)c3ccc(Cl)s3)o2)c1`, 25.1 µM (active).

For `O=C(c1cc2cc(Br)ccc2s1)N1CCOCC1`, the Potency entry is “inactive”.

For the compound `O=C(O)c1cc2cccc(S(=O)(=O)N3CCCCC3)c2cc1O`, the Potency result is “inactive”. The same measure for `O=C(c1cccs1)N1CCC(c2nc(O)c3nnn(Cc4c(Cl)cccc4Cl)c3n2)CC1`: “inactive”. As for `Cc1cc(N2CCN(C(=O)Oc3ccc([N+](=O)[O-])cc3)CC2)c2ccccc2n1`, the Potency was 35.5 µM (active). Consider `CCCOc1ccc(CCC(=O)N/N=C/c2ccco2)cc1`, for which the Potency result was “inactive”. As to `C/C(CC(=O)Nc1ccc2c(c1)OCCO2)=N\NC(=O)COc1ccccc1C`, the Potency entry is “inactive”. As to `CC1=NNC(=O)/C1=C\c1cn(-c2ccccc2)nc1-c1ccc(Cl)cc1`, the Potency is 10 µM (active). For the compound `O=C1C=C(Nc2cccnc2)c2ccccc2C1=O`, the Potency is 39.8 µM (active).

Turning to `CN(C)c1cccc(C(=O)OCc2cc(=O)oc3cc(O)ccc23)c1`, the Potency entry is “inactive”.

For `CCOC(=O)c1cc2c(=O)n3ccccc3nc2n(Cc2ccco2)/c1=N\C(=O)c1ccccc1Br`, the Potency entry was “inactive”. On to `Oc1c(Cl)cc(Cl)cc1/C=N/c1nc(-c2ccc(Cl)cc2)cs1`, for which the Potency result is “inactive”.

`CCCCCCn1c(=O)n2n(c1=O)[C@@H]1CN(S(=O)(=O)c3ccc(C)cc3)C[C@]1(O)[C@@H](OC(=O)NC1CCCC1)C2`: the Potency was 44.7 µM (active). Under `COc1ccc(CCNC2CCc3ccccc3C2)cc1` (stereo not drawn) stands “inactive”; under `O=c1nc2n(CCO)c3ccccc3cc-2c(=O)[nH]1`, “inactive”.

Consider `CCCCN(CC)C(=O)c1nn(-c2ccc(OC)cc2)c(=O)c2c1c1ccccc1n2C`, for which the Potency is 20 µM (active).

Regarding `CNC(=O)COC(=O)c1c2c(nc3ccccc13)CCC2`, the Potency result is “inactive”. The same measure for `COCCCn1c(C(=O)N2CC(C)OC(C)C2)cc2c(=O)n3ccccc3nc21` (stereo not drawn): “inactive”; for `COc1cccc(N=Nc2ccc3cccnc3c2O)c1`: 11.2 µM (active); for `O=C1c2cccc3cc([N+](=O)[O-])cc(c23)C(=O)N1CC1CCCO1` (stereo not drawn): “inactive”.

The values above are taken from ChEMBL document CHEMBL1201862, “PubChem BioAssay data set” (2004).
